Results as given in PubChem BioAssay (NCATS).
Results filed as inconclusive are left out. A call without a number means that no potency is given here. The source made the active and inactive calls. Unless noted, calls follow the shape of the dose curve; as a rule, active = well fitted curve in the direction sought with a large enough effect; inconclusive = small, poorly fitted or top-dose-only effect, or another doubt; inactive = no such curve, though single readings can be large; an effect the other way counts as inactive or inconclusive.

Columns and labels:
[1] = qHTS assay for measurement of the activity of small molecule inhibitors on Zika virus induced Caspase-3 activity in human iPSC derived neural progenitor cells (hNPCs) (AID 1224857); also: nearly all actives have a fitted effect of over 65% in size
Summary of the method: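 Quantitative HTS format: human iPSC neural progenitors, 1 h compound pretreatment, ZIKV 2 FFU/cell for 6 h at 37 C. Percent inhibition derived from luminescent caspase-3/7 signal between uninfected and infected controls.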

[2] = qHTS assay for measurement of the activity of small molecule inhibitors on Zika virus induced Caspase-3 activity in human astrocytoma cells (AID 1224859)
Summary of the method: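 Readout is luminescence from Caspase-Glo 3/7 added after a 6 h ZIKV infection (2 FFU/cell) of compound-pretreated (1 h) SNB-19 cells; data expressed as % inhibition versus uninfected and infected wells.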

[3] = Natriuretic polypeptide receptor (hNpr1) antagonism - Pilot counterscreen GloSensor control cell line (AID 1347045; calls by dose curve)
Summary of the method: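 This counterscreen uses HEK293 cells expressing the GIP/pGS-40F cGMP biosensor. Compound-treated cells are challenged with 50 uM sodium nitroprusside, and the luciferase signal is compared before and after stimulation.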

[4] = target: Atrial natriuretic peptide receptor 1 (Homo sapiens) (UniProt P16066); experiment: Natriuretic polypeptide receptor (hNpr1) antagonism - Pilot screen (AID 1347049; calls by dose curve;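 also: agonist-evoked cGMP luminescence read 20 min after hNppA addition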)
Sequence of Atrial natriuretic peptide receptor 1 (Homo sapiens) (P16066 whole entry, looked up): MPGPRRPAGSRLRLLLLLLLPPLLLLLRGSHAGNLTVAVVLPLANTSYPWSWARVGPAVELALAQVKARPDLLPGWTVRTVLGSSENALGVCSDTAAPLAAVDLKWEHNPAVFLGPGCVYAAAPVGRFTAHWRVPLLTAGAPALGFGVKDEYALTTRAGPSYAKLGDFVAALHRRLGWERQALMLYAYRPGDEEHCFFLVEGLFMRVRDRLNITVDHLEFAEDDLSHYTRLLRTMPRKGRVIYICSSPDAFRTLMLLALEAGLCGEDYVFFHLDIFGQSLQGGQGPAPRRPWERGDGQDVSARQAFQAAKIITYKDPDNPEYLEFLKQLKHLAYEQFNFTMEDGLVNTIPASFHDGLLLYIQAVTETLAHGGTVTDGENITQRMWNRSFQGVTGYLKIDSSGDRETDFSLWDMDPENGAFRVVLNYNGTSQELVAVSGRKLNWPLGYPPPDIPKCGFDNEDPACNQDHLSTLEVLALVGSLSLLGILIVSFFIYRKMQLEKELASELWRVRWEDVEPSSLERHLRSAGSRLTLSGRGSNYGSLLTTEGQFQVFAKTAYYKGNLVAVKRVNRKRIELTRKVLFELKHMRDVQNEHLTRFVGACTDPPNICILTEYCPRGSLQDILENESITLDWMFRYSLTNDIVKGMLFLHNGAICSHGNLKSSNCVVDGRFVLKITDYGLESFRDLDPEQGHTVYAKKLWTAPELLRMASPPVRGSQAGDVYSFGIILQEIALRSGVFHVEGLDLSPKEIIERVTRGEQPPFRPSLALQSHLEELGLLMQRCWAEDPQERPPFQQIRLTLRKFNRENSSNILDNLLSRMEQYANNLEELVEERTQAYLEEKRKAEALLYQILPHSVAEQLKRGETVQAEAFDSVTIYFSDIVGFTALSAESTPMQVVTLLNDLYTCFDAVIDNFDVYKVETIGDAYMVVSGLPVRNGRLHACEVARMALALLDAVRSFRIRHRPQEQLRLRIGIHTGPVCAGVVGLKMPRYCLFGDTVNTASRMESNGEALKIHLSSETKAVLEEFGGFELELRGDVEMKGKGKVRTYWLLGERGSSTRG
Summary of the method: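 Readout is cGMP-driven firefly luciferase luminescence in HEK293 cells carrying hNpr1 and a PDE5-domain GloSensor, read before and 20 min after 0.1 nM hNppA stimulation. Cells had 2% substrate reagent for 2 h and test compound for 30 min.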

[5] = target: Atrial natriuretic peptide receptor 2 (Homo sapiens) (UniProt P20594); experiment: Natriuretic polypeptide receptor (hNpr2) antagonism - Pilot subtype selectivity assay (AID 1347050; calls by dose curve)
Sequence of Atrial natriuretic peptide receptor 2 (Homo sapiens) (P20594 whole entry, looked up): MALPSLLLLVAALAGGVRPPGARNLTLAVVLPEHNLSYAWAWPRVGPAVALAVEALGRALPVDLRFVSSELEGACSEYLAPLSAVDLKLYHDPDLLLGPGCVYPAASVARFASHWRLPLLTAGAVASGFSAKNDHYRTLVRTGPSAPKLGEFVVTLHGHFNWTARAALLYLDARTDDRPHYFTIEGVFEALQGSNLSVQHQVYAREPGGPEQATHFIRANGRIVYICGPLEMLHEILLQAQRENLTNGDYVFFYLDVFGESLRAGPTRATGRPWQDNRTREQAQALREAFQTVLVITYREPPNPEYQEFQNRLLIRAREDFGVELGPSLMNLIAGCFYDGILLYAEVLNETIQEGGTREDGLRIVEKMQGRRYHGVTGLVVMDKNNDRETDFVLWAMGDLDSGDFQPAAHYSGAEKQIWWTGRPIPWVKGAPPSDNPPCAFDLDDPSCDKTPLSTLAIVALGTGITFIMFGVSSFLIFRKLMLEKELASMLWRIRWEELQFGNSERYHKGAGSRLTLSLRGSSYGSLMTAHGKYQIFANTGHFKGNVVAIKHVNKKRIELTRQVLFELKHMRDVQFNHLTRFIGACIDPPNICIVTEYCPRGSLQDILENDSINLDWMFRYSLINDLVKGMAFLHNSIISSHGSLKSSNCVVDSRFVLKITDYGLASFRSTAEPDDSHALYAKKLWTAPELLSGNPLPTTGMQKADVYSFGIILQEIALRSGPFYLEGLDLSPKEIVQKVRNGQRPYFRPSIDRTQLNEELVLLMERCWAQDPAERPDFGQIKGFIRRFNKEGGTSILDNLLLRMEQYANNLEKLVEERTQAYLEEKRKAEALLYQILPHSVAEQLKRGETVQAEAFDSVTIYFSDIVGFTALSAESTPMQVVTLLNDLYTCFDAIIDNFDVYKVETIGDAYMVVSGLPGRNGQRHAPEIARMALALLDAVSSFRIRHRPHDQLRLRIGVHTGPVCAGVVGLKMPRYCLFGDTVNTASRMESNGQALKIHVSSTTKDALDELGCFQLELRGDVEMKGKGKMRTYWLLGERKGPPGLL
Summary of the method: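 Pilot selectivity screen against hNpr2: HEK293 cGMP-sensor cells are treated with LOPAC1280 compounds, then with hNppC peptide at 1 nM final. The cGMP-driven luminescence change over 20 min at room temperature is the read-out.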

[6] = NS1 protein of Zika virus - qHTS assay to identify small molecule inhibitors in human HEK 293 cells (AID 1347053); also: nearly all actives have a fitted effect of over 55% in size
Summary of the method: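 Following 20 h seeding, HEK 293 cells took compound, then 1 h later ZIKV MR766 (MOI = 0.5). Incubation ran 24 h at 37 C before TR-FRET detection of NS1; a drop in signal indicates inhibition.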

[7] = target: T1, Tyrosine-protein phosphatase non-receptor type substrate 1 (Homo sapiens) + Leukocyte surface antigen CD47 (Homo sapiens) (UniProt P78324+Q08722); experiment: CD47-SIRPalpha protein protein interaction - LANCE assay qHTS validation (AID 1347057; active = well fitted curve in the direction sought with a large enough effect in the signal ratio, with a control signal flat, not every such curve was filed as active; the % refers to the signal ratio)
T1 sequence (P78324 whole entry, looked up): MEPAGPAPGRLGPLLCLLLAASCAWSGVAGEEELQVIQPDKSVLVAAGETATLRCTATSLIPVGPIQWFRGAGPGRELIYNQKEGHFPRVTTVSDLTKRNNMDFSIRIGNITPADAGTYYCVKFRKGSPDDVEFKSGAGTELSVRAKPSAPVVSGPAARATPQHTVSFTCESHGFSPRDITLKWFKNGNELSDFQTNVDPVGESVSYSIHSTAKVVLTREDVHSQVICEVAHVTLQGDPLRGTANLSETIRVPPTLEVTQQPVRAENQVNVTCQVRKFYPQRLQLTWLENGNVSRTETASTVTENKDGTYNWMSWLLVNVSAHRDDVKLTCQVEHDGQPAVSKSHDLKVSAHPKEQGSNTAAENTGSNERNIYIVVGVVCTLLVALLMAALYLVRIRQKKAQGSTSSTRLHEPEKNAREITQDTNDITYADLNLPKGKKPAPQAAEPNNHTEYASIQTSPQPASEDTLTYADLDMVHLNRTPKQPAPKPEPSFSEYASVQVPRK
T1 sequence (Q08722 whole entry, looked up): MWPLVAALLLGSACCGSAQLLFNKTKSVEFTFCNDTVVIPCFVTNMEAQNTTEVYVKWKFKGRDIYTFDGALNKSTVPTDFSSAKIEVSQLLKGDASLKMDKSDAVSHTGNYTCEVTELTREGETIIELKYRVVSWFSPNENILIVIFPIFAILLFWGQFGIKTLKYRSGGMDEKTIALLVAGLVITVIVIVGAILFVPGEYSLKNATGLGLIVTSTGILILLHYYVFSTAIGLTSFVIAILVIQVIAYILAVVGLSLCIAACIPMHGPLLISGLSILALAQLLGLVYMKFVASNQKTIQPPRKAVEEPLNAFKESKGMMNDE
Summary of the method: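 First, His-tagged CD47 and Eu-labelled anti-His antibody met the compound for 30 min; next, site-specifically biotinylated SIRPalpha was added for 30 min; finally streptavidin-APC was added before reading the TR-FRET ratio.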

[8] = target: T1, Tyrosine-protein phosphatase non-receptor type substrate 1 (Homo sapiens) + Leukocyte surface antigen CD47 (Homo sapiens); experiment: CD47-SIRPalpha protein protein interaction - HTRF assay qHTS validation (AID 1347058; active = well fitted curve in the direction sought with a large enough effect in the signal ratio, not every such curve was filed as active; the % refers to the signal ratio;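 also: recombinant soluble extracellular CD47 with His tag and biotinylated SIRPalpha domains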)
Summary of the method: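 TR-FRET read (Ch1/Ch2 ratio) of soluble extracellular CD47 and Avi-biotinylated SIRPalpha domains in PBS pH 7.4 with 0.05% IGEPAL; 7-point compound titration. Sequential 30 min room-temperature steps; non-biotinylated SIRPalpha as control inhibitor.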

[9] = target: T1, Tyrosine-protein phosphatase non-receptor type substrate 1 (Homo sapiens) + Leukocyte surface antigen CD47 (Homo sapiens); experiment: CD47-SIRPalpha protein protein interaction - Alpha assay qHTS validation (AID 1347059);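 also: bead proximity luminescence from CD47 binding SIRPalpha after compound preincubation with SIRPalpha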
Summary of the method: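 Binding is measured by AlphaScreen proximity: Ni-NTA acceptor beads capture His-CD47, streptavidin donor beads capture biotin-SIRPalpha. Each of three additions (SIRPalpha with compound, CD47, beads) incubates 30 min at room temperature protected from light.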

[10] = target: Parathyroid hormone/parathyroid hormone-related peptide receptor (Homo sapiens) (UniProt Q03431); experiment: qHTS for PTHR1 Agonists: Optimization Screen against the NCGC LOPAC library (AID 1347079);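 also: GloSensor cAMP luminescence in HEK-293 GP2 cells expressing human PTHR1 with IBMX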; also: potency is read from the fitted curve at half-maximal effect
Sequence of Parathyroid hormone/parathyroid hormone-related peptide receptor (Homo sapiens) (Q03431 whole entry, looked up): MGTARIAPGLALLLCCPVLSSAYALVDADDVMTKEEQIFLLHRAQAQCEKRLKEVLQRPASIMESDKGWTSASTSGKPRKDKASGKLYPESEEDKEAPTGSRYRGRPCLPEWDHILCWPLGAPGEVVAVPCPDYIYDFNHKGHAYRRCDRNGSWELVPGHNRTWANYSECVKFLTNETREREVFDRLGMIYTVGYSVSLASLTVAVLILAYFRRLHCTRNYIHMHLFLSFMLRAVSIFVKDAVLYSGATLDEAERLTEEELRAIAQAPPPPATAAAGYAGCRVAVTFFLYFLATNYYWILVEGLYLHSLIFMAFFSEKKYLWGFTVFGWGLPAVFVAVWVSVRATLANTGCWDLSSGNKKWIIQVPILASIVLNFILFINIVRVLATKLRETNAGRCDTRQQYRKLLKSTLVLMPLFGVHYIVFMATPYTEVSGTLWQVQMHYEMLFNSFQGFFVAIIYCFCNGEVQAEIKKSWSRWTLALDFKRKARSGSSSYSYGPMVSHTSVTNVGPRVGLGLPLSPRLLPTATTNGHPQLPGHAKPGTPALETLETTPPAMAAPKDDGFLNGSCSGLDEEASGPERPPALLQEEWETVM
Summary of the method: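 Compounds were tested across a qHTS titration. PTHR1-expressing GP2 cells report cAMP rises via GloSensor luminescence after 1 hr compound exposure at 37C with IBMX present.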

[11] = target: N-terminal Xaa-Pro-Lys N-methyltransferase 1 (Homo sapiens) (UniProt Q9BV86); experiment: qHTS Assay for Inhibitors of N-terminal methyltransferase 1 (NTMT1): LOPAC validation of the NTMT1 SAHH-coupled ThioGlo3 Assay (AID 1347143);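 also: SAH from peptide methylation measured as thiol fluorescence via SAHH coupling and ThioGlo3; nearly all actives have a fitted effect of over 70% in size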; also: potency is read from the fitted curve at half-maximal effect
Sequence of N-terminal Xaa-Pro-Lys N-methyltransferase 1 (Homo sapiens) (Q9BV86 whole entry, looked up): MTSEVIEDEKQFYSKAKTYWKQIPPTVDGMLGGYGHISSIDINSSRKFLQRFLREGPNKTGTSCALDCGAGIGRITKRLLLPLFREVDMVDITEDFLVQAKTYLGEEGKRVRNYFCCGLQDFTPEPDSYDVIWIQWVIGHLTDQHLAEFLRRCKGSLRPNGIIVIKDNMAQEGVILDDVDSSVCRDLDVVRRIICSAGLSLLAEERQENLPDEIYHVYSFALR
Summary of the method: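 Inhibition of NTMT1 methylation of peptide SPKRIA is followed by converting SAH with SAHH and labelling the released thiol with ThioGlo3. Plates are read at 340/450nm before and 30 min after reagent addition, both at room temperature.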

[12] = test system: Zika virus NS2B-NS3 protease (unlinked); experiment: Optimization of GU AMC qHTS for Zika virus inhibitors: Unlinked NS2B-NS3 protease assay (AID 1347151); also: nearly all actives have a fitted effect of over 80% in size; also: potency is read from the fitted curve at half-maximal effect
Summary of the method: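 In this qHTS, compounds acted on 25 nM unlinked Zika NS2B–NS3 in pH 8.0 Tris/Tween buffer. Cleavage of an AMC peptide ran 15 min at room temperature, to about 20% conversion.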

[13] = test system: Zika virus NS2B-NS3 protease (unlinked complex); experiment: Confirmatory screen GU AMC qHTS for Zika virus inhibitors (AID 1347153); also: nearly all actives have a fitted effect of over 70% in size
Summary of the method: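 Fluorescence change (ex 340/em 450 nm) over 15 min, ~20% substrate conversion, normalized to no-inhibitor and no-enzyme controls, then Hill-fitted. Unlinked protease at 25 nM; AMC peptide 10 µM.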

[14] = test system: Zika virus NS2B-NS3 protease (linked construct); experiment: Confirmatory screen NINDS AMC qHTS for Zika virus inhibitors (AID 1347152);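 also: AMC fluorescence gain from cleaved Bz-Nle-KRR-AMC substrate over 15 min; top concentration of the series differs between compounds; nearly all actives have a fitted effect of over 70% in size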
Summary of the method: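 Concentration-response confirmation used the NINDS linked protease (NS2B hydrophilic domain joined to NS3 protease domain), 1 nM, with a 15-min compound preincubation. Substrate, Nle-KRR-AMC at 10 microM, was read by UV fluorescence before and after 15 min.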

[15] = target: Furin (Homo sapiens) (UniProt P09958); experiment: Furin counterscreen qHTS for Zika virus inhibitors (AID 1347149);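 also: purified recombinant full-length human furin enzyme at 5 nM; fluorescence gain from furin cutting a BOC-RVRR-AMC peptide substrate over 15 min; top concentration of the series differs between compounds; nearly all actives have a fitted effect of over 70% in size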
Sequence of Furin (Homo sapiens) (P09958 whole entry, looked up): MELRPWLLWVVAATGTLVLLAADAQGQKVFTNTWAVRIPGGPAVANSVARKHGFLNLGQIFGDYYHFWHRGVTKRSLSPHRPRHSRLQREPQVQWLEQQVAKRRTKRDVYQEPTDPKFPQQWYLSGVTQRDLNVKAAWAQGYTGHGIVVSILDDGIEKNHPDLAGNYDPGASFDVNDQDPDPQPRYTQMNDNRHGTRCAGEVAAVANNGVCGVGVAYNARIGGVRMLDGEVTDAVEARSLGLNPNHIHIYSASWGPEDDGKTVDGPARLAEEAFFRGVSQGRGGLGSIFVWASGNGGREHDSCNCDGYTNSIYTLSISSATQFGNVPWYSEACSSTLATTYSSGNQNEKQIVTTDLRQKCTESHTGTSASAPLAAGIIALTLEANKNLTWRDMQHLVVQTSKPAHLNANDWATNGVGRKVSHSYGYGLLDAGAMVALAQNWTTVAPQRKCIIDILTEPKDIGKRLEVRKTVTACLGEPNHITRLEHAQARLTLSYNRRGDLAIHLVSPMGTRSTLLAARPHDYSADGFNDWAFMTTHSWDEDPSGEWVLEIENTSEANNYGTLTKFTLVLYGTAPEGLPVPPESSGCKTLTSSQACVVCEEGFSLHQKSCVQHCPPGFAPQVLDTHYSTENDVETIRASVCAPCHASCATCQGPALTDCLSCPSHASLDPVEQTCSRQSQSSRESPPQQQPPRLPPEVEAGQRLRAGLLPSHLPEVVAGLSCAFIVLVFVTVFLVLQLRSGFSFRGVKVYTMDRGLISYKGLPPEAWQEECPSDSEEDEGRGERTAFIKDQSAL
Summary of the method: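 Fluorogenic cleavage of BOC-RVRR-AMC (2 microM final, Km ~15 µM) was monitored (ex 340, em 450 nm) at 37C after 15 min RT preincubation of 5 nM furin with compounds in HEPES pH 7.0 buffer with CaCl2 and Triton X-100. Percent inhibition was fitted to a 4-parameter Hill curve.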

[16] = qHTS profiling of the MIPE4 collection as inhibitors of Plasmodium falciparum (DD2) proliferation (AID 743345; call rule not given here); conditions: P. falciparum Dd2 in erythrocytes, SYBR Green DNA, 72 h; at 28.5 µM (top of the series)
Summary of the method: (§1)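 Erythrocytes infected with P. falciparum (0.3% parasitemia, 2.5% hematocrit) incubated with compounds 72 h at 37 C, 5% CO2. Lysis with saponin/Triton buffer containing SYBR Green I, overnight at room temperature in the dark; DNA fluorescence (485/535 nm) normalised to 0.29 uM artemisinin and DMSO.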

[17] = qHTS profiling of the MIPE4 collection as inhibitors of Plasmodium falciparum (DD2) proliferation (Rep 2) (AID 743346; call rule not given here); conditions: P. falciparum Dd2 in erythrocytes, SYBR Green DNA, 72 h; at 28.5 µM (top of the series)
Summary of the method: as §1

[18] = qHTS profiling of the MIPE4 collection as inhibitors of Plasmodium falciparum (HB3) proliferation (AID 743347; call rule not given here); conditions: P. falciparum HB3 in erythrocytes, SYBR Green DNA, 72 h; at 28.5 µM (top of the series)
Summary of the method: as §1

SMILES | Potency [1] | Potency [2] | Potency [3] | Potency [4] | Potency [5] | Potency [6] | Potency [7] | outcome [8] | Potency [9] | Potency [10] | Potency [11] | Potency [12] | Potency [13] | Potency [14] | Potency [15] | parasite growth remaining, % of DMSO control (lower = more inhibition) [16] | parasite growth, % of control (lower = inhibition) [17] | growth, % of control [18]
CC(=O)C(C)=O | inactive | inactive | inactive | inactive | inactive | inactive | inactive | inactive | inactive | inactive | inactive | inactive |  |  |  |  |  | 
Cc1cccc(C(=O)NCN2CCN(c3ccccc3C#N)CC2)c1 |  |  |  |  |  |  |  |  |  |  |  |  | inactive |  |  |  |  | 
NCC(O)C1CCCCCCC1 (stereo unspecified) | inactive | inactive | inactive | inactive | inactive | inactive | inactive | inactive |  | inactive |  | inactive |  |  |  |  |  | 
O=C1C2C=CC=CC2=NC(=S)N1CCN1CCC(=C(c2ccc(F)cc2)c2ccc(F)cc2)CC1 (stereo unspecified) | inactive | inactive | inactive | inactive | inactive | inactive | inactive | inactive |  |  | inactive |  |  |  |  |  |  | 
Nc1nc2ccc(Cl)cc2c2nc(-c3ccco3)nn12 | inactive | inactive | inactive | inactive | inactive | inactive | inactive | inactive |  | 6.7 µM (active) |  |  | inactive | inactive |  |  |  | 
N=C(N)c1ccccc1 | inactive | inactive | inactive | inactive | inactive | inactive | inactive | inactive |  |  | inactive | inactive |  |  |  |  |  | 
COc1cc(CNC(=O)CCCCCCC(C)C)ccc1O | inactive | inactive | inactive | inactive | inactive | inactive | inactive |  | inactive | inactive |  |  |  |  |  |  |  | 
CC1=C(C(=O)O)N2C(=O)[C@@H](NC(=O)C(N)C3=CCC=CC3)[C@H]2SC1 (stereo partly specified) | inactive | inactive | inactive | inactive | inactive | inactive | inactive |  | inactive | inactive | inactive | inactive |  |  |  |  |  | 
CCCCCCCCCCCCCCSCC(=O)O | inactive | inactive | inactive | inactive | inactive | inactive | inactive | inactive |  | inactive | inactive | 11.9 µM (active) |  |  |  |  |  | 
CCCCCCC(=O)OC1CC(C)(C)NC(C)(C)C1 | inactive | inactive | inactive | inactive | inactive | inactive | inactive | inactive |  |  | inactive | inactive |  |  |  |  |  | 
O=c1[nH]c(=O)c2nc3ccccc3nc2[nH]1 | inactive | inactive | inactive | inactive | inactive | inactive | inactive |  | inactive | inactive | 56.2 µM (active) | 26.7 µM (active) |  |  |  |  |  | 
CCN(c1nc(N)c(C(=O)N=C(N)N)nc1Cl)C(C)C | inactive | inactive | inactive | inactive | inactive | inactive | inactive |  | inactive | inactive | inactive |  |  |  |  |  |  | 
COc1ccccc1N1CCN(CCCNc2c(C)c(=O)n(C)c(=O)n2C)CC1 | inactive | inactive | inactive | inactive | inactive | inactive | inactive | inactive |  | inactive |  |  | inactive | inactive | inactive |  |  | 
Cc1nc(N=Nc2ccc(S(=O)(=O)O)cc2S(=O)(=O)O)c(COP(=O)(O)O)c(C=O)c1O | inactive | inactive | inactive | inactive | inactive | inactive | inactive |  | inactive | inactive | inactive | inactive |  |  | inactive | 100% | 213% | 93.6%
COC1(C2=NCCN2)COc2ccccc2O1 (stereo unspecified) | inactive | inactive | inactive | inactive | inactive | inactive | inactive |  | inactive | inactive | inactive | inactive |  |  |  |  |  | 
[Li+] | inactive | inactive | inactive | inactive | inactive | inactive | inactive |  | inactive | inactive | inactive | inactive |  |  |  |  |  | 
N[C@@H](Cc1c[nH]c2ccccc12)C(=O)O | inactive | inactive | inactive | inactive | inactive | inactive | inactive | inactive | inactive |  |  | inactive |  |  |  |  |  | 
CO/N=C(\C(=O)N[C@@H]1C(=O)N2C(C(=O)O)=C(CSc3nc(=O)c(O)nn3C)CSC12)c1csc(N)n1 (stereo partly specified) | inactive | inactive | inactive | inactive | inactive | inactive | inactive | inactive |  |  | inactive | inactive |  |  |  |  |  | 
COc1ccccc1N1CCN(CCCCNC(=O)c2ccc3ccccc3c2)CC1 | inactive | inactive | inactive | inactive | inactive | inactive | inactive |  | inactive | inactive | inactive | inactive |  |  |  |  |  | 
O=c1[nH]ccc2c(O)cccc12 | inactive | inactive | inactive | inactive | inactive | inactive | inactive |  | inactive | inactive | 56.2 µM (active) | 29.9 µM (active) |  |  |  |  |  | 
C[C@](Cc1ccc(O)c(O)c1)(NN)C(=O)O | inactive | inactive | inactive | inactive | inactive | inactive | inactive | inactive |  |  | 39.8 µM (active) | inactive |  |  |  |  |  | 
COc1cc(/C=C(\C#N)C(=O)c2ccc(O)c(O)c2)cc(I)c1O | inactive | inactive | inactive | inactive | inactive | inactive | inactive |  | inactive | inactive | 50.1 µM (active) |  |  |  |  |  |  | 
COc1ccc2c(c1)CCC1C2CC[C@@]2(C)C1CC[C@@H]2NCCCCCCN1C(=O)C=CC1=O (stereo partly specified) | inactive | inactive | inactive | inactive | inactive | inactive | inactive | inactive |  |  | inactive | inactive |  |  |  |  |  | 
